# Assay results published in ChEMBL document CHEMBL4513146, “CO-ADD screening of Karazin Kharkiv National University (Ukraine) compounds”.
# Measured potencies and affinities stand elsewhere.
# Tests used:
# Staphylococcus aureus = details: Concentration 32 ug.mL-1;; ASSAY_TEST Inhibition of Bacterial Growth; detection method Absorption (OD600); MEDIA CAMHB; plate type 384well; NBS; CORNING #3640; time 18 hr
# Escherichia coli = details: Concentration 32 ug.mL-1;; ASSAY_TEST Inhibition of Bacterial Growth; detection method Absorption (OD600); MEDIA CAMHB; plate type 384well; NBS; CORNING #3640; time 18 hr
Structure (SMILES),Inhibition (Staphylococcus aureus),Inhibition (Escherichia coli)
COc1ccc(NC(=O)Cn2nc3ccc(Sc4ccccc4)nn3c2=O)cc1,7.63%,-10.85%
COc1cccc(Sc2nc3ccccc3n3c(=O)n(CC(=O)Nc4ccc(C)c(C)c4)nc23)c1,2.16%,0.23%
Cc1ccc(-c2cc3c4nn(CC(=O)Nc5ccc6c(c5)OCO6)c(=O)n4ccn3n2)cc1,12.49%,-1.53%
COc1cccc(NC(=O)Cn2nc3c4c5c(sc4ncn3c2=O)CCCC5)c1,2.27%,-1.99%
Cc1ccc(NC(=O)Cn2nc3c(Oc4cccc(C)c4C)nccn3c2=O)c(Br)c1,0.42%,-4.42%
Cc1ccc(-c2cc3c4nn(CC(=O)Nc5cccc(C)c5C)c(=O)n4ccn3n2)cc1C,13.1%,-0.36%
Cc1ccc(N(CC(=O)OC(C)(C)C)S(=O)(=O)c2cccn3cnnc23)cc1,15.19%,-3.99%
O=C(Cn1nc2ccc(-c3ccccc3)nn2c1=O)Nc1ccc(F)c(Cl)c1,7.52%,-1.06%
Cc1ccccc1Oc1nccn2c(=O)n(CC(=O)Nc3ccc(F)cc3F)nc12,15.72%,1.95%
CCOc1ccccc1CNC(=O)CCc1nnc2ccc(-c3ccccc3)nn12,9.42%,-2.56%
Cc1cc(NC(=O)CSc2nc3ccccc3n3cnnc23)ccc1Br,13.29%,3.15%
O=c1n(Cc2ccccc2F)nc2ccc(S(=O)(=O)N3CCCCCC3)cn12,2.98%,-8.1%
COc1ccccc1CNC(=O)CSc1nnc2c3cc(-c4ccc(C)cc4)nn3ccn12,-5.58%,-8.49%
Cc1cc(C)cc(N(Cc2cc(F)cc(F)c2)S(=O)(=O)c2cccn3c(C)nnc23)c1,9.54%,-1.86%
Cc1ccc(Sc2nccn3c(=O)n(CC(=O)N4CCN(c5ccc(F)cc5)CC4)nc23)c(C)c1,-13.09%,-20.44%
Cc1cccc(NC(=O)CSc2nnc3ccc(C(=O)Nc4cccc(F)c4)cn23)c1C,10.8%,-1.92%
O=C(Cn1nc2n(Cc3ccc(F)cc3)c(=O)c3ccccc3n2c1=O)Nc1ccc2c(c1)OCO2,15.06%,-3.01%
O=C(Cn1nc2c(Oc3ccccc3)nccn2c1=O)Nc1ccc(F)cc1Cl,2.27%,-4.59%
CCc1nnc2c(=O)n(CC(=O)Nc3ccc(C#N)cc3)c3ccccc3n12,12.29%,-5.97%
COc1ccccc1CNC(=O)Cn1nc2c(N3CCCCCC3)nccn2c1=O,17.1%,-0.92%
Cc1cccc(Sc2nccn3c(=O)n(CC(=O)N4CCN(c5ccc(F)cc5)CC4)nc23)c1,-10.95%,-6.75%
Cc1cc(C)c(NC(=O)Cn2nc3ccc(SC(C)(C)C)nn3c2=O)c(C)c1,11.62%,-0.74%
Cc1ccc(NC(=O)CSc2nnc3c(=O)n(-c4ccc(C)c(C)c4)ccn23)c(Cl)c1,11.19%,-1.65%
COc1ccccc1N1CCN(C(=O)Cn2nc3c(Sc4cccc(C)c4)nccn3c2=O)CC1,5.8%,-4.78%

Structure (SMILES),Inhibition (Staphylococcus aureus),Inhibition (Escherichia coli)
COc1ccc(CCn2c(=O)c3sccc3n3c(=O)n(Cc4c(F)cccc4Cl)nc23)cc1OC,-2.47%,-5.54%
CCOC(=O)c1ccc(NC(=O)Cn2nc3c4sc(N5CCCC5)nc4ncn3c2=O)cc1,6.07%,-11.73%
CCc1nnc2ccc(S(=O)(=O)N(Cc3cccc(F)c3)c3ccc(OC)cc3)cn12,7.39%,-21.14%
COc1ccc(NC(=O)Cn2nc3ccc(-c4ccc(C)c(C)c4)nn3c2=O)cc1OC,11.61%,-6.17%
COc1ccc(N2CCN(C(=O)Cn3nc4ccc(S(=O)(=O)C(C)(C)C)nn4c3=O)CC2)cc1,12.76%,0.99%
CCc1nnc2c(=O)n(CC(=O)Nc3ccc4c(c3)OCCO4)c3ccccc3n12,2.09%,-4.51%
CCc1ccc(N(Cc2cccc(OC)c2)S(=O)(=O)c2cccn3cnnc23)cc1,17.37%,2.31%
O=C(Cn1nc2c(N3CCOCC3)nccn2c1=O)Nc1ccc2c(c1)OCO2,15.61%,0.24%
Cc1ccc(NC(=O)Cn2nc3ccc(-c4ccc(Cl)cc4)nn3c2=O)cc1F,3.27%,-3.59%
COc1ccccc1-n1ccn2c(SCc3ccccc3Cl)nnc2c1=O,15.04%,-4.4%
COc1ccc(NC(=O)Cn2nc3ccc(-c4ccc(Cl)cc4)nn3c2=O)cc1OC,-0.18%,-4.63%
COc1ccccc1NC(=O)Cn1nc2c(SCc3ccc(Cl)cc3)nccn2c1=O,2.82%,-8%
COc1ccc(N2CCN(C(=O)Cn3nc4c(Sc5cccc(C)c5)nccn4c3=O)CC2)cc1,0.43%,-16.62%
COc1ccc(OC)c(NC(=O)Cn2nc3c4cc(-c5ccc(C)c(C)c5)nn4ccn3c2=O)c1,0.06%,-4.32%
O=C(Cn1nc2c(Sc3cccc(F)c3)nccn2c1=O)N1CCN(c2ccccc2)CC1,1.07%,1.18%
Cc1ccc(NC(=O)Cn2nc3ccc(-c4ccccc4)nn3c2=O)cc1,2.61%,-12.45%
CCCCc1ccc(NC(=O)Cn2nc3c(N4CC(C)CC(C)C4)nccn3c2=O)cc1 (configuration not stated),-4.53%,-8.88%
CC(C)c1nnc2c(=O)n(CC(=O)Nc3ccc(C#N)cc3)c3ccccc3n12,-0.41%,-7.65%
CCOC(=O)c1ccccc1NC(=O)CSc1nnc2ccc(C(=O)Nc3cccc(F)c3)cn12,9.51%,-2.64%
Cc1ccc2c(c1)N(C(=O)Cn1nc3ccc(SCc4ccc(Cl)cc4)nn3c1=O)CCO2,2.18%,-5.63%
CCOc1ccc(NC(=O)Cn2nc3c(N4CCCC(C)C4)nccn3c2=O)cc1 (configuration not stated),4.96%,-4.53%
Cc1ccc(CNC(=O)CSc2nnc3c4cc(-c5ccc(C)cc5)nn4ccn23)cc1,9.17%,0.59%
O=C(CSc1nnc2c(=O)n(-c3ccccc3)ccn12)Nc1ccc(F)cc1F,-3.92%,-2.13%
Cc1cc(C)cc(Nc2nc(C)cc3nn(CC(=O)Nc4cc(F)cc(F)c4)c(=O)n23)c1,7.68%,-2.61%

Structure (SMILES),Inhibition (Staphylococcus aureus),Inhibition (Escherichia coli)
CC(C)c1nnc2c(=O)n(CC(=O)Nc3ccc(Cl)c(Cl)c3)c3ccccc3n12,8.95%,5.48%
CCc1ccc(NC(=O)Cn2nc3ccc(SC4CCCCC4)nn3c2=O)cc1,16.16%,2.08%
O=c1n(Cc2cc(F)cc(F)c2)nc2ccc(-c3ccccc3)nn12,8.62%,-1.58%
COc1ccc(C(=O)CSc2nnc3c(=O)n(-c4ccc(F)cc4)ccn23)cc1,13.68%,-0.44%
CCOc1ccc(NC(=O)Cn2nc3ccc(SCc4ccc(Cl)cc4)nn3c2=O)cc1,5.28%,-5.7%
Cc1ccc(NC(=O)Cn2nc3c4cc(-c5ccc(C)c(C)c5)nn4ccn3c2=O)c(Cl)c1,9.28%,-1.41%
Cc1cc(NC(=O)Cn2nc3ccc(SC(C)(C)C)nn3c2=O)ccc1Br,-0.85%,-5.34%
O=c1c2nnc(SCc3ccccc3Cl)n2ccn1-c1ccc(F)c(F)c1,11.5%,-3.79%
O=C(Cn1nc2ccc(Sc3cccc(F)c3)nn2c1=O)NCc1ccc(C(F)(F)F)cc1,12.64%,-0.57%
Cc1ccc(CNC(=O)Cn2nc3ccc(SC4CCCCC4)nn3c2=O)cc1,11.69%,-11.87%
COc1cccc(CSc2nnc3c(=O)n(-c4ccccc4OC)ccn23)c1,-2.45%,1.01%
COc1ccc(NC(=O)Cn2nc3ccc(SC(C)(C)C)nn3c2=O)cc1Cl,-0.4%,-6.93%
Cc1ccc(NC(=O)Cn2c(=O)c3nnc(C)n3c3ccccc32)cc1C,17.12%,0.02%
Cc1cc(C)c(NC(=O)Cn2nc3ccc(SC4CCCCC4)nn3c2=O)c(C)c1,7.62%,-6.45%
Cc1ccc(N(Cc2ccc(F)cc2)S(=O)(=O)c2ccc3nnc(C)n3c2)cc1,0.5%,-5.57%
CN(C(=O)Cn1nc2n(Cc3ccco3)c(=O)c3sccc3n2c1=O)c1ccccc1,0.44%,-5.3%
COC(=O)c1ccc(NC(=O)CSc2nnc3c4cc(-c5ccc(OC)cc5)nn4ccn23)cc1,8.99%,0.03%
COc1ccc(-n2ccn3c(-c4ccc([N+](=O)[O-])cc4)nnc3c2=O)cc1,12.69%,-0.05%
Cc1ccc(NC(=O)Cn2nc3c(SCc4ccccc4)nccn3c2=O)cc1C,6.06%,-10.79%
CC(C)Cn1c(=O)c2sccc2n2c(=O)n(Cc3ccc(N4CCCC4=O)cc3)nc12,-1.91%,-2.57%
CC(C)NC(=O)Cn1nc2n(Cc3ccco3)c(=O)c3sccc3n2c1=O,9.36%,3.27%
Cc1ccc(-c2cc3c4nnc(CCC(=O)NCCCc5ccccc5)n4ccn3n2)cc1C,6.48%,1.28%
CCN(CCCNC(=O)CCc1nnc2ccc(-c3ccc(C)c(C)c3)nn12)c1ccccc1,-5.09%,-5.52%
